From PubChem BioAssay
LAP4 TOR yeast = modulators of TOR pathway LAP4-GFP in S. cerevisiae. GFP response vs DMSO, % at 10 µM. AID 2023. S. cerevisiae LAP4-GFP multiplex, flow cytometry GFP, 3 h; median GFP as percent of DMSO wells. 320,000 tested, 0.34% active;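 active means GFP response vs DMSO above a set limit, about the screen mean plus 3 SD, cut at about 150% in these data; inconclusive means under 70 cell events counted for the yeast strain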
AGP1-GFP MLPCN = yeast TOR pathway AGP1-GFP modulation. AID 2066. 320,000 tested, 0.02% active. GFP response vs DMSO, % at 10 µM. S. cerevisiae AGP1-GFP multiplex flow cytometry, 3 h; GFP as percent of DMSO wells;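 active means GFP response relative to DMSO above a set limit, near screen average plus 3 SD, cut at about 150% in these data; inconclusive means fewer than 70 cells counted for the yeast strain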;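 further: median GFP channel fluorescence of the gated AGP1 strain per well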
MEP2-GFP yeast = modulators of TOR pathway MEP2-GFP in S. cerevisiae; S. cerevisiae MEP2-GFP strain, flow cytometry GFP, 3 h; 100% = DMSO control level; GFP response vs DMSO, % at 10 µM; 330,000 tested, 0.51% active;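 active means GFP response versus DMSO above a set limit, roughly screen mean plus 3 SD, cut at about 180% in these data; inconclusive means fewer than 70 cells counted for a yeast strain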;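 further: median GFP fluorescence of the barcode-gated MEP2-GFP cells per well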
Myeloid diff MLP = compounds promoting myeloid differentiation. ER-HoxA9 myeloid progenitors, lysozyme-GFP differentiation, flow cytometry. 360,000 tested, 1% active. calls only at 10 µM. AID 624256;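 active means normalized GFP-positive differentiation at or above the plate's own cutoff, the solvent-only control mean plus 3 SD; inconclusive means no clear call, values can overlap the other calls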;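 further: cells exposed to compound for four days before flow analysis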
CIT2 TOR yeast = alters CIT2-GFP fluorescence in TOR pathway yeast screen; S. cerevisiae CIT2-GFP strain, flow cytometry, 3 h; 100 means same as DMSO wells; GFP response vs DMSO, % at 10 µM; 320,000 tested, 0.065% active;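 active means GFP response relative to DMSO above a set limit, near the screen mean plus 3 SD, cut at about 150% in these data; inconclusive means Fewer than 70 cells measured for a yeast strain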;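 further: ratio of well median GFP fluorescence to mean of DMSO wells on the plate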
RPL19A TOR yeast = alters RPL19A-GFP fluorescence in TOR pathway yeast screen | S. cerevisiae RPL19A-GFP strain, flow cytometry, 3 h; stronger effect = lower value | percent response vs DMSO, % at 10 µM | 330,000 tested, 0.3% active | AID 2025;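 active means percent response vs DMSO below 50%; inconclusive means fewer than 70 events counted for the yeast strain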;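 further: median channel GFP fluorescence of the barcoded RPL19A-GFP strain; ratio of sample median GFP to plate DMSO average so 100% = DMSO; lower means less RPL19A-GFP as with rapamycin TOR inhibition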
LAP4-GFP pick2 = second confirmation of modulators of TOR reporter LAP4-GFP in yeast; shares compounds with LAP4 TOR yeast; GFP response vs DMSO, % at 10 µM; S. cerevisiae LAP4-GFP strain, flow cytometry GFP, 3 h; 590 tested, 20% active;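 active means GFP signal as percent of the solvent control above about 150%, meaning raised reporter expression, limit read from the data; inconclusive means fewer than 70 cells counted in the well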;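 further: ratio of well median GFP fluorescence to plate DMSO mean so 100% = DMSO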
MEP2-GFP pick2 = yeast MEP2-GFP modulation, second cherry pick. AID 2622. shares compounds with LAP4 TOR yeast. S. cerevisiae MEP2-GFP strain, flow cytometry GFP, 3 h. GFP response vs DMSO, % at 10 µM. 590 tested, 10% active;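 active means GFP signal above 150% of the solvent control wells, that is a rise of more than half; inconclusive means fewer than 70 yeast cells counted in the well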;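 further: median channel GFP fluorescence of all gated yeast cells per well; ratio of median GFP to plate DMSO average so 100% = DMSO level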
RPL19A GFP CP2 = yeast RPL19A-GFP TOR reporter modulation, second cherry pick | shares compounds with LAP4 TOR yeast | S. cerevisiae RPL19A-GFP strain, flow cytometry GFP, 3 h; stronger effect = lower value; 100% means same as DMSO wells | GFP response vs DMSO, % at 10 µM | 590 tested, 3% active | AID 2623;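 active means under 65% GFP response relative to DMSO; inconclusive means yeast strain with under 70 measured events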;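 further: median GFP channel fluorescence per well over the all cells gate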
CIT2 GFP CP2 = yeast CIT2-GFP TOR reporter modulation, second cherry pick; S. cerevisiae CIT2-GFP strain, flow cytometry GFP, 3 h; DMSO control wells read 100%; shares compounds with LAP4 TOR yeast; 590 tested, 8% active; GFP response vs DMSO, % at 10 µM;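 active means GFP response vs DMSO above about 150%, limit read from the data; inconclusive means fewer than 70 events counted for a yeast strain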;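 further: median green fluorescence per well over all gated yeast cells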
AGP1-GFP pick2 = reconfirmed modulator of AGP1-GFP TOR reporter in yeast. shares compounds with LAP4 TOR yeast. S. cerevisiae AGP1-GFP strain, flow cytometry GFP, 3 h. percent response vs DMSO, % at 10 µM. 590 tested, under 10 active. AID 2643;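 active means over 150 percent of DMSO response; inconclusive means yeast strain measured with under 70 events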;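 further: median GFP channel fluorescence over all cells without mother daughter split; sample median GFP divided by mean DMSO control so 100% equals DMSO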
s288c autofluor = counter-screen for compound autofluorescence in yeast s288c cells. shares compounds with LAP4 TOR yeast. S. cerevisiae s288c, 520 nm autofluorescence, flow cytometry, 3 h; stronger effect = higher value; zero means same as solvent-only cells. fluorescence change (kMESF span) at 33 µM. 610 tested, under 10 active. AID 2757;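 active means fluorescence span over the dose series, or activity score, above about 33, limit read from the data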
Yeast autofl DR = counter-screen for autofluorescence of TOR hits in yeast s288c; shares compounds with LAP4 TOR yeast; S. cerevisiae s288c parental, compound autofluorescence, flow cytometry, 3 h; fluorescence change (span) at 33 µM; 110 tested, under 10 active; AID 488829;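 active means fluorescence change span, or the activity score built from it, above 25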
TORC1 bypass = stops wildtype yeast growth while TORC1 bypass cells still grow. shares compounds with LAP4 TOR yeast. 120 tested, under 10 active. growth rating (0-3) at 30 µM. AID 504456. S. cerevisiae BY4741 spot growth rating, 48-72 h; stronger effect = lower value;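 active means growth rating at most 1 for wild type yeast while the TORC1 bypass strain still grows fully, rated 3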
* = called active by the depositor; i = inactive; ? = inconclusive; / = not tested or not shown; + = active, no number; [ ] = another dose, or the depositor's remark. A selection: hits, their analogues and other compounds. The true share with any hit is near 1.8%.

SMILES | LAP4 TOR yeast | AGP1-GFP MLPCN | MEP2-GFP yeast | Myeloid diff MLP | CIT2 TOR yeast | RPL19A TOR yeast | LAP4-GFP pick2 | MEP2-GFP pick2 | RPL19A GFP CP2 | CIT2 GFP CP2 | AGP1-GFP pick2 | s288c autofluor | others
CC(C)(C)c1ccc(NC(=O)COC(=O)c2ccc([N+](=O)[O-])s2)cc1 | 211.2* | 46.4 | 168.0 | i | 95.3 | 69.7 | 226.0* | 223.0* | 85.7 | 131.2 | 79.8 | 4.51 | Yeast autofl DR=1.39;TORC1 bypass=0
COc1cccc2sc3cc(C#Cc4ccccn4)ccc3c(=O)c12 | 124.5 | 99.7 | 104.8 | i | 96.6 | 101.2 | / | / | / | / | / | /
O=[N+]([O-])c1c(NC2CCCCC2)nc(NCc2ccccc2)nc1N1CCOCC1 | / | / | / | / | / | / | / | / | / | / | / | / | TORC1 bypass=3
COc1ccc(C(=O)Nc2ccc(NC(=O)C3CC3)nc2)cc1 | 103.0 | 101.2 | 105.7 | i | 106.3 | 105.8 | / | / | / | / | / | /
O=C(NCc1ccccc1)c1cc(C2COCCN2C(=O)CCc2ccccc2)on1 (stereo unspecified) | / | / | / | i | / | / | / | / | / | / | / | /
COc1ccc(OC)c(CCNC(=O)Cn2ccc3cc(S(=O)(=O)N4CCCC4)ccc32)c1 | 89.7 | 92.3 | 91.6 | i | 90.5 | 93.0 | / | / | / | / | / | /
COc1cc(COc2ccc(-c3nnco3)cc2)ccc1OC(F)F | 100.9 | 102.2 | 107.8 | i | 103.2 | 106.8 | / | / | / | / | / | /
CCc1nnc(NC(=O)c2ccc(S(=O)(=O)N(CC)Cc3ccccc3)cc2)o1 | 141.1 | 98.8 | 103.5 | i | 106.8 | 96.4 | / | / | / | / | / | /
Cc1ccc(Cc2c(-c3cccc(Br)c3)nc3c(C)cc(Br)cn23)cc1 | / | / | / | i | / | / | / | / | / | / | / | /
COc1cc(C(=O)COC(=O)c2ccco2)cc(OC)c1OC | 185.8* | 110.5 | 104.9 | i | 77.4 | 76.0 | 102.2 | 104.8 | 99.3 | 104.3 | 102.2 | /
C#CCOCCOCCOCCNc1nc(N2CCN(C(=O)CCCCCCCCCCNC(=O)[C@H](CCCCN)n3cc(CCCC(=O)O)nn3)CC2)nc(N2CCN(C(=O)CCCCCCCCCCNC(=O)[C@H](CCCN=C(N)N)n3cc(C[C@@H](C)CC)nn3)CC2)n1 | 177.6* | 85.5 | 99.2 | i | 80.2 | 81.0 | 107.7 | 164.7* | 92.0 | 102.9 | 109.8 | 0
CSc1nc(-c2ccccc2)nc(NC(=O)c2ccccc2)c1C(C)=O | 99.5 | 96.7 | 91.5 | i | 94.9 | 98.0 | / | / | / | / | / | /
CC(C)Cn1c(=O)c(C(=O)Nc2ccncc2)c(O)c2ccccc21 | 102.7 | 47.6 | 93.4 | + | 59.1 | 48.1* | / | / | / | / | / | 2.04
Cc1ccc(Cn2c(=N)c(C#N)cc3c(=O)n4cccc(C)c4nc32)cc1 | 94.6 | 100.2 | 103.8 | / | 91.9 | 93.6 | / | / | / | / | / | /
CCN(Cc1ccccc1)C(=O)CSc1nncn1C | 106.4 | 127.5 | 113.5 | i | 105.5 | 114.3 | / | / | / | / | / | /
CCN(CC)c1ccc(/C=C2\C(=O)c3ccc(C(=O)O)cc3C2=O)cc1 | 234.8* | 116.2 | 323.2* | i | 227.5* | 114.9 | 276.6* | 391.3* | 120.9 | 262.8* | 106.2 | 8.92
CC(=O)c1sc2nc(-c3cccs3)ccc2c1N | 175.5* | 65.4 | 121.8 | i | 104.5 | 80.9 | 96.2 | 96.5 | 99.8 | 106.3 | 96.2 | /
CC1CN(C(=O)N2c3ccccc3Sc3ccccc32)CC(C)O1 (stereo unspecified) | 109.1 | 109.2 | 103.1 | i | 105.6 | 104.3 | / | / | / | / | / | /
N#C/C(=C\c1cc(Cl)ccc1O)C(=O)NC1CCCCC1 | 107.0 | 108.6 | 115.7 | i | 113.0 | 108.9 | / | / | / | / | / | /
COc1cc(/C=C2/C(=O)ON=C2c2ccccc2)ccc1O | 172.9* | 77.8 | 93.2 | i | 98.7 | 94.7 | / | / | / | / | / | 0.2
O=C(N/N=C/c1ccc(N2CCOCC2)s1)c1ccccc1Cl | 100.6 | 105.9 | 108.3 | i | 111.4 | 109.1 | / | / | / | / | / | /
Cc1ccc(N2C(=O)C(Cl)=C(Nc3c(C)n(C)n(-c4ccccc4)c3=O)C2=O)cc1 | 102.4 | 101.4 | 102.6 | i | 95.3 | 103.9 | / | / | / | / | / | 0.3
CN1CCN(C(=O)c2cc(COc3c(F)cccc3F)on2)CC1c1ccccc1 (stereo unspecified) | 157.9* | 119.5 | 101.4 | i | 86.7 | 95.9 | 141.3 | 163.1* | 109.5 | 115.3 | 110.2 | 1.72 | Yeast autofl DR=0.87;TORC1 bypass=0
COc1ccc(C(=O)NNC(=S)NC(=O)/C=C/c2cccs2)cc1 | 186.1* | 132.6 | 109.0 | i | 100.7 | 98.2 | / | / | / | / | / | 0.82 | Yeast autofl DR=0.21;TORC1 bypass=3
COc1cccc(/C=C2\SC(=S)N(CCCC(=O)Nc3ccc(C(=O)O)cc3)C2=O)c1 | 110.4 | 116.9 | 116.8 | i | 172.7* | 101.3 | 104.2 | 104.8 | 101.2 | 98.7 | 97.8 | 0.1
CCN(C(=O)CN1CCN(c2cccc(Cl)c2)CC1)c1c(N)n(Cc2ccccc2)c(=O)[nH]c1=O | 95.6 | 74.9 | 132.9 | i | 96.7 | 63.0 | 101.0 | 99.8 | 99.8 | 97.2 | 100.8 | /
Cc1cc(C)cc(NC(=O)CN2CCc3cc4c(cc3C2C)OCCCO4)c1 (stereo unspecified) | 123.6 | 88.3 | 192.8* | i | 98.7 | 99.6 | 101.9 | 98.2 | 100.7 | 107.4 | 97.4 | /
O=S(=O)(c1ccccc1)c1ccc(C(F)(F)F)cn1 | 102.1 | / | 92.8 | i | 94.7 | 92.4 | / | / | / | / | / | -0.2
N/C(=N\OC(=O)c1cccc([N+](=O)[O-])c1)c1cccnc1 | 77.2 | ? | 214.8*[may fluoresce violet] | i | ? | 24.3*[may fluoresce violet] | / | / | / | / | / | /
CCN(CC)S(=O)(=O)c1ccc(C)c(NC(=O)CSc2nc3ccccc3[nH]2)c1 | 88.7 | 94.6 | 100.8 | i | 96.3 | 102.8 | / | / | / | / | / | /
